Source: the supplement of paper PMC13380429

Tested on: Vero E6 infected with SARS-CoV-2
Experiment: inhibition of SARS-CoV-2 cytopathic effect; higher = more antiviral protection, active = above 15
Details: 48 h

Measured: inhibition of SARS-CoV-2 cytopathic effect

O=C(O)/C=C/c1ccc(O)c(O)c1 [caffeic-acid]
inactive: 1 nM 2.05% | 8.33 nM -0.05% | 100 nM 0.87% | 833.33 nM -0.22% | 10000 nM -4.36%

CC(=O)OC[C@H]1O[C@@](COC(C)=O)(O[C@H]2O[C@H](COC(C)=O)[C@@H](OC(C)=O)[C@H](OC(C)=O)[C@H]2OC(C)=O)[C@@H](OC(C)=O)[C@@H]1OC(C)=O [sucrose-octaacetate]
inactive: 1 nM 0.66% | 8.33 nM 1.07% | 100 nM -1.24% | 833.33 nM -0.47% | 10000 nM -0.86%

O=c1cc(-c2ccc(O)cc2)oc2cc(O)cc(O)c12 [apigenin]
inactive: 1 nM -2.83% | 8.33 nM -3.34% | 100 nM -1.73% | 833.33 nM 0.85% | 10000 nM 6.4%

CNC(=O)c1ccc2c(c1)CCO[C@H]2CCN1CCN(c2ccc(C(N)=O)cc2)CC1
inactive: 1 nM 1.05% | 8.33 nM -0.55% | 100 nM 1.37% | 833.33 nM -1.27% | 10000 nM 3.34%

Cc1cccc(N(C)C(=S)Oc2ccc3ccccc3c2)c1 [tolnaftate]
inactive: 1 nM -0.91% | 8.33 nM 0.08% | 100 nM -1.72% | 833.33 nM 1.03% | 10000 nM 3.31%

CC(=O)N(C)c1cc(-c2ccnc3c(C(=O)c4cccs4)cnn23)ccc1F [lorediplon]
inactive: 1 nM 0.42% | 8.33 nM -0.41% | 100 nM 1.97% | 833.33 nM 1.05% | 10000 nM 1.78%

Cc1cc2ncc(C(=O)NCC(C)(C)NCC(=O)N3CCC[C@H]3C#N)cn2n1 [anagliptin]
inactive: 1 nM -0.17% | 8.33 nM -0.56% | 100 nM -0.23% | 833.33 nM 0.84% | 10000 nM 0.07%

CC1(C)[C@H]2CC[C@]1(C)[C@@H](O)[C@H]2O [cis-exo-camphanediol-2,3]
inactive: 1 nM 1.51% | 8.33 nM 2.75% | 100 nM 4.45% | 833.33 nM 5.23% | 10000 nM 0.605%

COC(=O)C1=C(C)NC(C)=C(C(=O)OCCSc2ccccc2)[C@@H]1C
inactive: 1 nM -2.31% | 8.33 nM -3.84% | 100 nM -2.77% | 833.33 nM -0.76% | 10000 nM 3.1%

CCS(=O)(=O)Nc1ccc2c(c1)/C(=C(/Nc1ccc(CN3CCCCC3)cc1)c1ccccc1)C(=O)N2 [hesperadin]
inactive: 1 nM 1.74% | 8.33 nM 3.12% | 100 nM 0.27% | 833.33 nM -9.14% | 10000 nM -10.5%

C[N+](C)(C)CC(=O)O [betaine]
inactive: 1 nM -1.71% | 8.33 nM -0.6% | 100 nM 0.16% | 833.33 nM 1.31% | 10000 nM -1.65%

O=C1CC2(CCCC2)CC(=O)N1CCCCNC[C@H]1COc2ccccc2O1 (racemic)
inactive: 1 nM 2.83% | 8.33 nM -1.41% | 100 nM -1.75% | 833.33 nM -0.98% | 10000 nM -5.48%

O=C(O)C(=O)O.[NH-][C@@H]1CCCC[C@H]1[NH-].[Pt+2] [oxaliplatin]
inactive: 1 nM 1.5% | 8.33 nM 1.96% | 100 nM 10.3% | 833.33 nM -2.36% | 10000 nM 1%

CCCN(CCC)CCc1cccc2c1CC(=O)N2 [ropinirole]
inactive: 1 nM 0.18% | 8.33 nM -0.55% | 100 nM -1.05% | 833.33 nM 2.2% | 10000 nM -0.98%

C[N+]1([O-])[C@@H]2CC[C@H]1C[C@@H](OC(=O)C(CO)c1ccccc1)C2 (stereo not given in full) [atropine-oxide]
inactive: 1 nM -2.53% | 8.33 nM -2.05% | 100 nM -1.67% | 833.33 nM -2.02% | 10000 nM -1.76%

C[C@H]1O[C@@H](O[C@H]2[C@@H](O)C[C@H](O[C@H]3[C@@H](O)C[C@H](O[C@H]4CC[C@@]5(C)[C@H](CC[C@@H]6[C@@H]5C[C@@H](O)[C@]5(C)[C@@H](C7=CC(=O)OC7)CC[C@]65O)C4)O[C@@H]3C)O[C@@H]2C)C[C@H](O)[C@@H]1O [digoxin]
inactive: 1 nM -0.14% | 8.33 nM -0.96% | 100 nM -7.12% | 833.33 nM -13.3% | 10000 nM -14.5%

Ic1cc(-c2ccccc2)ncn1 [4-iodo-6-phenylpyrimidine]
inactive: 1 nM -0.63% | 8.33 nM 0.56% | 100 nM -2.43% | 833.33 nM 1.94% | 10000 nM -1.36%
